DRD3 antagonist: D3 dopamine receptor (human) antagonism | P35462 | D3R cells, DiscoveRx beta-arrestin luminescence, antagonist mode; active compounds read low | max response, negative = inhibition, % | 360,000 compounds, 2.5% hits; in the data active means max response below about -50%; inconclusive means no clear call, values can overlap the other calls
Target sequence (P35462 whole entry, looked up): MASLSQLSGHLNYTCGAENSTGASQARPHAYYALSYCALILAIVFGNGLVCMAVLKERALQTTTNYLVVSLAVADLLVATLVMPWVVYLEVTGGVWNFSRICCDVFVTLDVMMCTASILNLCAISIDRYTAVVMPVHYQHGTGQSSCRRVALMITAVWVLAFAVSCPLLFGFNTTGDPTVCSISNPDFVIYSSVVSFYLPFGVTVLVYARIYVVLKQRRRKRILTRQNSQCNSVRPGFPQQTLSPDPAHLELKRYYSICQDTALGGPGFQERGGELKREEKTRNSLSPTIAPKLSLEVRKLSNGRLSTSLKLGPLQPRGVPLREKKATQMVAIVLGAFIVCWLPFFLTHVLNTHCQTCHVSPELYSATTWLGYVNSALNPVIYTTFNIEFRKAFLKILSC
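Cells expressing the human receptor were seeded at 1500 cells/well, incubated overnight at 37 degrees C in 5% CO2, then exposed to library compounds with dopamine controls for 90 minutes at 37 degrees C before luminescent detection.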
DRD3 agonist: activates the human D3 dopamine receptor; D3R DiscoveRx beta-arrestin cells, luminescence, 90 min; max activation, %; 410,000 compounds, 0.58% hits; AID 652048; P35462; in the data active means max activation above about 30%
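Agonist-mode cell screen: cells plated at 1500/well and incubated overnight at 37 °C, then exposed to library compounds for 90 min at 37 °C. Detection reagent was added for 30–60 min at room temperature, and luminescence was read.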
D1 ag: activates the human D1 dopamine receptor; activation, % at 2 µM; 360,000 compounds, 1% hits; AID 504660; HEK293 T-REx D1 cells, calcium flux, agonist mode; P21728; in the data active means activation above about 30%
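Agonism was scored from calcium flux recorded over 180 s (1 read/s) after pintool compound addition, following a 10-cycle baseline. Cells were inducible force-coupled HEK293 TREx D1, plated overnight at 30 C and loaded with no-wash calcium dye.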
D1 PAM: enhances dopamine response at the human D1 receptor. P21728. HEK293 TREx D1 cells, calcium flux, dopamine EC20 potentiation. potentiation, % at 10 µM. 360,000 compounds, 0.036% hits; in the data active means potentiation above about 30%
D1 antagonist: antagonists of human D1 dopamine receptor; HEK293 TREx D1 cells, calcium flux, dopamine EC80; active compounds read low; activity change, negative = inhibition, % at 10 µM; 360,000 compounds, 3.2% hits; in the data active means activity change below about -30%
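HEK293 T-REx cells expressing inducible, force-coupled D1 receptor; no-wash Ca dye, 30–90 min RT. Cmpd → 180 s read at 1 Hz → EC80 DA → 180 s read.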
Hits are given with their value; - = inactive; ? = inconclusive; . = no result shown; ! = a repeat was not active. Rows were chosen to be rich in hits. Some 6% of all compounds tested hit in one or more screens of this group.

SMILES	DRD3 antagonist	DRD3 agonist	D1 ag	D1 PAM	D1 antagonist
Cn1c(NCC(O)c2ccccc2)nc2c1c(=O)n(Cc1ccc(Cl)c(Cl)c1)c(=O)n2C (stereo not drawn)	?	32.6	.	.	.
O=C(CN(CCO)c1ccccc1)Nc1ccc(Cl)c(S(=O)(=O)N2CCOCC2)c1	-	-	-	-	-
COc1cccc(C(=O)CC(=O)C(=O)Nc2ccc(C)cc2Cl)c1	-	-	-	-	-
CCOC(=O)C1CCN(S(=O)(=O)c2c(Cl)ccc3nonc23)CC1	.	.	-	-	-35.2
CCC(C(=O)Nc1cc(F)ccc1F)n1nc(C)c2c(C)n(-c3ccc(C)cc3)nc2c1=O (stereo not drawn)	-	59!	-	-	-
Cc1cccc(OCCCN2CCCCCC2)c1	-51	-	-	-	-
CCN1CCCC1CNC(=O)c1cc(OC)c(OC)c(OC)c1 (stereo not drawn)	-61	-	-	-	-
COc1ccc(NC(=O)NCCN2CCN(c3cc(OC)ccc3OC)CC2)cc1	-	-	-	-	-
COc1ccc(-c2cc(C(=O)N3CCN(c4ccccc4)CC3)c3ccccc3n2)cc1	-	-	-	-	-37
O=C1C(=O)N(CCS(=O)(=O)c2ccccc2)c2ccc(Cl)cc21	-75.0	-	-	-	-
Cc1ccc(NC(=O)COC(=O)CCNS(=O)(=O)c2c(Cl)cccc2Cl)cc1	-	-	.	.	.
CCOC(=O)C1CCN(CCC(=O)Nc2cccc(Cl)c2)CC1	-55.6	-	-	-	-
Cc1nc(SCC(=O)c2ccc(Cl)cc2)c([N+](=O)[O-])[nH]1	-66	-	-	-	-40
CCc1ccc(CNC(=O)C2COc3ccc(OC)cc3C2)cc1 (stereo not drawn)	.	-	-	-	-
CCOc1ccc(OCC(=O)c2c(O)c3ccccc3oc2=O)cc1	-	-	-	-	-
CCCCN(C)C(=O)c1oc2ccc(S(=O)(=O)N3CCCCCC3)cc2c1C	-75.1	-	-	-	-
COCCCNCCCOc1ccc(Cl)cc1C(C)(C)C	?	-	-	-	-
Cc1onc(-c2ccccc2)c1C(=O)Nc1nc(-c2ccccc2)cs1	-56	-	-	-	-
COc1ccc(C(=O)Nc2ccccc2SCc2cc(=O)c3cccc(C)c3[nH]2)cc1	.	-	-	-	-
CCOC(=O)C1=C(COC(=O)CCOc2ccccc2C)NC(=O)NC1C (stereo not drawn)	-65	-	-	-	-
CC(=O)N1CCc2cc(CNS(=O)(=O)c3ccccc3C(F)(F)F)ccc21	.	61.1	-	-	-
O=C(O)CC1(CC(=O)NCc2ccc(Cl)cc2)CCCCC1	-	-	-	-	-
CCOC(=O)C1(C)CCCN(C(=O)c2ccccc2)C1 (stereo not drawn)	-61	-	.	.	.
c1ccc(COc2ccccc2CNC2CCCC2)cc1	?	-	-	-	.
Cc1ccc2c(c1)c1c(n2CC(O)CN2CCCCCC2)CCCC1 (stereo not drawn)	-68.0	-	-	-	-
SMILES	DRD3 antagonist	DRD3 agonist	D1 ag	D1 PAM	D1 antagonist
CCCNC(=O)c1cc2c(c(-c3cccc(-c4cc5ccccc5o4)c3)n1)[C@H](CCO)N(C(=O)NC(C)C)C2	-	-	.	.	.
CS(=O)(=O)N1CCCCC1c1cc(C(=O)NCc2ccc(F)cc2)no1 (stereo not drawn)	-88	-	.	.	.
COc1ccccc1NC(=O)N(Cc1cccs1)Cc1cc2cc3c(cc2[nH]c1=O)OCO3	-	-	-	-	-33.7
CCn1nc(C)c(CNC(=O)Nc2ccc3c(c2)OCO3)c1C	-	-	-	-	-
COc1cc(C(=O)NCc2nnc(SCC(=O)NCCc3ccccc3)o2)cc(OC)c1OC	-	-	-	-	-
CC1CN(C(=O)CCC(=O)NCc2ccc(Cl)cc2)c2ccccc2O1 (stereo not drawn)	-	-	-	-	-83.1
CN(C)c1ccc(N=Nc2ccccc2Br)cc1	-	-	-	-	-
Cc1nnc(N)nc1C	-	-	-	-	-38
CCC(=O)c1ccc(N2CCN(C(=O)c3ccccc3F)CC2)c(F)c1	-	-	37.8	-	-
CC(=O)N1C=Cc2c(c(C)c3c([nH]c4ccccc43)c2C)C1	.	.	58	-	-
CC(OC(=O)c1ccc([N+](=O)[O-])o1)C(=O)Nc1nc(-c2ccc(F)c(F)c2)cs1 (stereo not drawn)	-	-	-	-	-
CCCCN(C)C(=O)c1cn(CC)c2ccc(S(=O)(=O)N(C)C)cc2c1=O	-	-	-	.	-30.7
Cc1cc(C)n2c(SCc3ccc(Cl)cc3Cl)nnc2n1	-	-	42	-	-
COc1ccc2c(c1)sc1ncc(C(=O)NCc3cccc(Cl)c3)c(=O)n12	.	-	-	-	-
Cc1ccc(C(=O)Nc2ccc(N3CCN(C)CC3)cc2)cc1C	-	-	-	-	-31
CC1CC(=O)N(c2ccc(C(C)C)cc2)C(=O)C1	-	-	-	-	-32
O/C(=C\c1ccc2ccccc2n1)c1ccc(O)cc1O	-	-	71	-	-
CCC(=O)Nc1ccc(S(=O)(=O)N2CCc3ccccc32)cc1	-	-	-	-	-40.8
Cc1cc2[nH]c(=O)c(=O)[nH]c2cc1S(=O)(=O)Nc1cccc(C(F)(F)F)c1	.	-	-	-	-
O=C(Cc1ccc(Cl)cc1)NNC(=S)NC(=O)c1cccs1	-	-	47	-	-
Cc1cc(C(=O)COC(=O)c2ccc[nH]c2=O)c(C)n1-c1ccc(F)cc1	-	-	-	-	-
Cc1ccc(-c2c(C#N)c(N)nc3c2CCCCC3)o1	-	-	-	-	-48
CCC(C)c1ccc(S(=O)(=O)Nc2cccnc2)cc1 (stereo not drawn)	-	-	-	-	-51
CCc1ccc(NC(=O)CC2C(=O)N(c3cccc(OC)c3)C(=O)N2C2CCCC2)cc1 (stereo not drawn)	.	-	-	-	-
COc1cc(/C=N/NC(=O)c2cnn3c(C)cc(-c4ccccc4)nc23)ccc1O	-	47.1	-	-	-
SMILES	DRD3 antagonist	DRD3 agonist	D1 ag	D1 PAM	D1 antagonist
Cn1c(O)c(/C=C2\C=NN=C2c2ccccc2)sc1=S	-	-	-	-	-34.7
O=S(=O)(Nc1ccc2c(c1)nc1n2CCN(Cc2ccccc2)C1)c1ccccc1	?	-	-	-	-
CC(C)C12CN3CC(C(C)C)(CN(C1)C3c1ccccc1)C2O (stereo not drawn)	-84	-	-	-	-
CCc1nc(SCC(=O)Nc2ccc3c(c2)OCCO3)c2oc3ccccc3c2n1	-	-	-	-	-33.7
S=C(SSC(=S)N1CCOCC1)N1CCOCC1	-	-	.	.	.
CC(C)(C)c1nc(CN2CCCCC2)cc(CN2CCCCC2)c1O	-72	-	-	-	-
COC(=O)c1nnn(CC(=O)Nc2ccc(Br)c(C)c2)c1N	.	-	-	-	-
CC(C)CC(NC(=O)C1CCCN1C(=O)OC(C)(C)C)C(=O)NCC(N)=O (stereo not drawn)	-58	-	-	-	-
CCN(CCCNC(=O)c1cc2c(=O)n(C)c3ccccc3c2s1)c1ccccc1	.	-	-	-	-
